Laboratory results: PubChem BioAssay (NCI)
Compounds without any hit were thinned out: in the full panel of roughly 83,000, 20% have a hit.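 Growth was measured after 48 h exposure to one concentration of compound in 96-well plates. Values under 10 count as active.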 Calls of active or inactive are those of the source.

Columns and labels:
Assay in all cases: NCI-60 one-dose screen, 48 h (100 = growth as untreated, 0 = no growth, -100 = all killed)
BT-549 breast = details: 10 µM unless noted
MDA-MB-435 melanoma = details: 10 µM unless noted
SW-620 colon = details: 10 µM unless noted
MCF7 breast = details: 10 µM
HCT-116 colon = details: 10 µM unless noted
HCC-2998 colon = details: 10 µM unless noted
KM12 colon = details: 10 µM unless noted

Measured: growth

COc1ccc(/C=C/C(=O)c2c(C)nc3ccccc3c2/C=C/c2ccccc2)c(OC)c1
inactive: BT-549 breast 89.2% | MDA-MB-435 melanoma 88.9% | SW-620 colon 80.5% | MCF7 breast 62.6% | HCT-116 colon 51.5% | HCC-2998 colon 92.1% | KM12 colon 87.4%

COc1ccc(-c2nc(-c3ccccn3)c(-c3ccccn3)n2CC(C)C)cc1OC1CCCC1
inactive: BT-549 breast 38.5% | MDA-MB-435 melanoma 26.9% | SW-620 colon 21.9% | MCF7 breast 10.8% | HCT-116 colon 14.7% | HCC-2998 colon 24.4%
active: KM12 colon 8.2%

COc1ccc(N2C(=O)CC(c3cc(OC)c(OC)c(OC)c3)C3C2=NC(=O)N3C)cc1 (stereo not given)
inactive: BT-549 breast 109% | MDA-MB-435 melanoma 101% | SW-620 colon 102% | MCF7 breast 98.1% | HCT-116 colon 106% | HCC-2998 colon 117% | KM12 colon 105%

CCOC(=O)c1c(C=O)nc2ccccc2c1/C=C/c1ccc(Cl)cc1
inactive: BT-549 breast 99.6% | MDA-MB-435 melanoma 101% | SW-620 colon 103% | MCF7 breast 78% | HCT-116 colon 82.4% | HCC-2998 colon 110% | KM12 colon 96.1%

O=C(Nc1ccc(N2CCNCC2)cn1)c1[nH]ncc1Nc1ncnc2sccc12
inactive: BT-549 breast 93.4% | MCF7 breast 20.1% | HCC-2998 colon 52.6% | KM12 colon 57.3%
active: MDA-MB-435 melanoma -86.1% | SW-620 colon -89.2% | HCT-116 colon -68.2%

COC(=O)C1=Nc2ccc(F)cc2/C1=C/c1sc(=S)[nH]c1O
inactive: SW-620 colon 22.6% | MCF7 breast 12.5% | HCC-2998 colon 25% | KM12 colon 10.3%
active: BT-549 breast -3.33% | MDA-MB-435 melanoma -20.9% | HCT-116 colon 6.89%

CCOC(=O)c1sc(-c2ccc(OS(=O)(=O)c3ccc(Br)s3)c(C=O)c2)nc1C
inactive: HCC-2998 colon 82.5%
active: BT-549 breast 9.16% | MDA-MB-435 melanoma -12.1% | SW-620 colon 7.65% | MCF7 breast 0.976% | HCT-116 colon 2.52% | KM12 colon 6.21%

CCOc1cccc(/C=N\Nc2nc(=O)cc(C(=O)OC)s2)c1O
active: MCF7 breast 8.66%
inactive: BT-549 breast 85.4% | MDA-MB-435 melanoma 91.6% | SW-620 colon 79.3% | HCT-116 colon 22% | HCC-2998 colon 78% | KM12 colon 75.3%

CN1C(=O)N(C)C2Nn3c(s/c(=C\c4ccc(Cl)cc4Cl)c3=O)=NC21 (stereo not given)
inactive: BT-549 breast 93.9% | SW-620 colon 63.1% | MCF7 breast 45.4% | HCT-116 colon 43.9% | HCC-2998 colon 86.5% | KM12 colon 28.7%
active: MDA-MB-435 melanoma 8.74%

COc1ccc(Cn2c(Br)c3c(c2-c2cc(OC)c(OC)c(OC)c2)CCc2sc(NC(C)=O)nc2-3)cc1
active: MDA-MB-435 melanoma -57%
inactive: BT-549 breast 74.2% | SW-620 colon 20.5% | MCF7 breast 16.3% | HCT-116 colon 40.7% | HCC-2998 colon 70.2% | KM12 colon 30.4%

COc1cc(/C(C#N)=C/c2nc3c(N4CCOCC4)nc(Cl)nc3n2C)cc(OC)c1OC
inactive: BT-549 breast 20.7% | SW-620 colon 19.8%
active: MDA-MB-435 melanoma -48.5% | MCF7 breast 6.74% | HCT-116 colon 4.75% | HCC-2998 colon 7.16% | KM12 colon 1.09%

COc1ccccc1C1=C(Br)C(=O)c2nc(C)ccc2C1=O
inactive: BT-549 breast 90.4% | MDA-MB-435 melanoma 104% | SW-620 colon 87.9% | MCF7 breast 90.8% | HCT-116 colon 92.1% | HCC-2998 colon 102% | KM12 colon 103%

CC/C(=C(\CC)c1ccc(OCC[N+](C)(C)C)cc1)c1ccc(OC)cc1
inactive: BT-549 breast 74.5% | MDA-MB-435 melanoma 86% | SW-620 colon 68.5% | MCF7 breast 89% | HCT-116 colon 48.9% | HCC-2998 colon 47.9% | KM12 colon 51.3%

N#C/C(=C1\SC(=O)CN1c1ccccc1)c1nc2ccccc2s1
inactive: BT-549 breast 103% | MDA-MB-435 melanoma 102% | SW-620 colon 93.5% | MCF7 breast 73.8% | HCT-116 colon 89% | HCC-2998 colon 97.3% | KM12 colon 98.4%

CN(C)/C=C1\SC(=Nc2ccc(Cl)cc2)NC1=O
inactive: BT-549 breast 104% | MDA-MB-435 melanoma 104% | SW-620 colon 99.9% | MCF7 breast 91% | HCT-116 colon 104% | HCC-2998 colon 104% | KM12 colon 106%

COc1cc(/C=C2\CN(S(=O)(=O)c3ccccc3)C/C(=C\c3cc(CN4CCCC4)c(O)c(OC)c3)C2=O)cc(CN2CCCC2)c1O
inactive: BT-549 breast 33.5%
active: MDA-MB-435 melanoma -37.1% | SW-620 colon 4.93% | MCF7 breast 5.38% | HCT-116 colon -81.1% | HCC-2998 colon -87.9% | KM12 colon -56.3%

CCOC(=O)c1c2c(n3cccc(Cl)c13)C(=O)c1ncccc1C2=O
active: HCT-116 colon 8.41%
inactive: BT-549 breast 69.2% | MDA-MB-435 melanoma 79.9% | SW-620 colon 36.4% | MCF7 breast 43.3% | HCC-2998 colon 46% | KM12 colon 46.3%

O=S1(=O)CCN(Cc2ccccc2)CC1
inactive: BT-549 breast 95.7% | MDA-MB-435 melanoma 97.6% | SW-620 colon 103% | MCF7 breast 104% | HCT-116 colon 88.4% | HCC-2998 colon 101% | KM12 colon 93.9%

Cc1c(C(=O)OCCO)cc(-c2ccc(Cl)cc2)n1-c1ccc(Cl)cc1Cl
inactive: BT-549 breast 92.8% | SW-620 colon 67.3% | MCF7 breast 44.3% | HCT-116 colon 60.3% | HCC-2998 colon 100% | KM12 colon 52.4%
active: MDA-MB-435 melanoma 4.72%

O=c1[nH]nnc2c1ncn2C1OC(CO)C(O)C1O (stereo not given)
inactive: BT-549 breast 97.7% | MDA-MB-435 melanoma 76.5% | SW-620 colon 63.3% | MCF7 breast 63.9% | HCT-116 colon 51.8% | HCC-2998 colon 34.4% | KM12 colon 60.7%

N#Cc1c(N)nc2c(c1N)C(c1ccc(F)cc1)c1ccc(N)cc1O2 (stereo not given)
inactive: BT-549 breast 93.8% | MDA-MB-435 melanoma 107% | SW-620 colon 108% | MCF7 breast 98.9% | HCT-116 colon 101% | HCC-2998 colon 112% | KM12 colon 91.2%

CN1CCN(Cc2ccc(C(=O)Nc3cncc(C#Cc4cnc5cccnn45)c3)cc2C(F)(F)F)CC1
inactive: BT-549 breast 78.3% | MDA-MB-435 melanoma 57.7% | SW-620 colon 21.8% | MCF7 breast 20.4% | HCT-116 colon 13% | HCC-2998 colon 90% | KM12 colon 12.7%

CCCCc1ccc(NS(=O)(=O)c2cc3c4c(c2)CCN4C(=O)CC3)cc1
active: BT-549 breast 0.335%
inactive: MDA-MB-435 melanoma 29.6% | SW-620 colon 25.3% | MCF7 breast 16.2% | HCT-116 colon 13.4% | HCC-2998 colon 19% | KM12 colon 21%

COc1cc(/C=C2\CN(C)C/C(=C\c3cc(CN4CCCCC4)c(O)c(OC)c3)C2=O)cc(CN2CCCCC2)c1O
active: MDA-MB-435 melanoma 2.5% | KM12 colon 5.98%
inactive: BT-549 breast 61.3% | SW-620 colon 20% | MCF7 breast 11.7% | HCT-116 colon 30.7% | HCC-2998 colon 16.1%

Oc1ccc(-c2nc(-c3ccc4oc5ccc(-c6[nH]c(-c7ccc(O)cc7)nc6-c6ccccc6)cc5c4c3)c(-c3ccccc3)[nH]2)cc1
inactive: BT-549 breast 57.2% | MDA-MB-435 melanoma 43.5% | SW-620 colon 54.7% | MCF7 breast 50.7% | HCT-116 colon 31.3% | HCC-2998 colon 62.3% | KM12 colon 50.8%

O=C(/C=C/c1ccccc1)c1ccc(Nc2nc(NCCO)nc(Nc3ccc(Cl)cc3)n2)cc1
active: MCF7 breast 9.88%
inactive: BT-549 breast 84.4% | MDA-MB-435 melanoma 77.2% | SW-620 colon 18.7% | HCT-116 colon 27.5% | HCC-2998 colon 62.5% | KM12 colon 28.2%

Cc1ccc2sc3c(NCCCNCCO)nc4ccccc4c3c(=O)c2c1
active: MDA-MB-435 melanoma -80% | SW-620 colon -78.2% | MCF7 breast -78.8% | HCT-116 colon -67% | HCC-2998 colon -75.5% | KM12 colon -50.4%
inactive: BT-549 breast 90.2%

O=C(Nc1ccc(F)c(Cl)c1)Nc1ccc(Cl)c(Cl)c1
active: MDA-MB-435 melanoma -7.47%
inactive: BT-549 breast 64% | SW-620 colon 35% | MCF7 breast 55.1% | HCT-116 colon 50.6% | HCC-2998 colon 94.6% | KM12 colon 51.6%

CCCCN1CCN(c2ccc3nc(-c4ccc5nc(-c6ccc(OCC)cc6)[nH]c5c4)[nH]c3c2)CC1
active: SW-620 colon 8.61% | MCF7 breast 1.77%
inactive: BT-549 breast 83.9% | MDA-MB-435 melanoma 55.1% | HCT-116 colon 21.1% | HCC-2998 colon 90.3% | KM12 colon 49.1%

COc1ccc(CCN2C(=O)CCSC2=S)cc1OC
active: KM12 colon 5.07%
inactive: BT-549 breast 114% | MDA-MB-435 melanoma 96.2% | SW-620 colon 87.6% | MCF7 breast 28% | HCT-116 colon 103% | HCC-2998 colon 102%

CN(C)c1ccc(N=Cc2ccc(N3CCOCC3)cc2)cc1
inactive: BT-549 breast 95.1% | MDA-MB-435 melanoma 74.1% | SW-620 colon 44.2% | MCF7 breast 39% | HCT-116 colon 67.6% | HCC-2998 colon 54.2% | KM12 colon 59.5%

NC1(N2SC(S)=C3CCCC=C32)CCCCC1
inactive: BT-549 breast 118% | MDA-MB-435 melanoma 107% | SW-620 colon 99.3% | MCF7 breast 95.4% | HCT-116 colon 98.4% | HCC-2998 colon 101% | KM12 colon 102%

COC(=O)/C(CCC=C(C)C)=C1\[C@@H](OC(C)=O)C[C@@]2(C)[C@H]1C[C@@H](O)[C@H]1[C@@]3(C)CC[C@H](NCCO)[C@@H](C)[C@@H]3CC[C@@]12C
inactive: BT-549 breast 114% | MDA-MB-435 melanoma 98.9% | SW-620 colon 97% | MCF7 breast 98.8% | HCT-116 colon 105% | HCC-2998 colon 106% | KM12 colon 103%

COc1ccc(/C=C/C(=O)c2ccc3cc(OC)c(OC)cc3c2)cc1OC
inactive: BT-549 breast 33.9% | SW-620 colon 11.1% | MCF7 breast 25.9% | HCT-116 colon 16.9% | HCC-2998 colon 48.6% | KM12 colon 21.5%
active: MDA-MB-435 melanoma 7.45%

O=C(Nc1ccccc1O)c1ccc(-c2ccc(Cl)cc2Cl)o1
inactive: BT-549 breast 91.7% | MDA-MB-435 melanoma 96.9% | SW-620 colon 101% | MCF7 breast 87.5% | HCT-116 colon 68.7% | HCC-2998 colon 96.5% | KM12 colon 78.8%
